# Values joined by “and” are separate entries in the source; they are usually repeats but may differ in a detail not shown here. Equal entries are not always repeated.
# Target: Serine/threonine-protein kinase 26 (Homo sapiens) (UniProt Q9P289)
# Conditions: at 0.1 µM
# Chain of Serine/threonine-protein kinase 26 (Homo sapiens) (Q9P289 2-416 limits assumed): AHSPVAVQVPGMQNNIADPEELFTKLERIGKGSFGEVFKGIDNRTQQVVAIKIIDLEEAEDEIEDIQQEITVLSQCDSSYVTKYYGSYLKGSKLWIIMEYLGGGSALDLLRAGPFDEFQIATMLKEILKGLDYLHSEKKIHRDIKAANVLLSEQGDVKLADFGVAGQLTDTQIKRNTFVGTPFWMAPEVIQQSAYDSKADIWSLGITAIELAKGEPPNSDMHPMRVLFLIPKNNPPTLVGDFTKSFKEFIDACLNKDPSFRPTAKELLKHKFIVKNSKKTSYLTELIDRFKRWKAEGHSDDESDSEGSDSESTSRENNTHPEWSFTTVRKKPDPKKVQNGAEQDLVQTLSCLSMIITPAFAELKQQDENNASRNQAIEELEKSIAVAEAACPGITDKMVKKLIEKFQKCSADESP
row,SMILES,inhibition
1,CNC(=O)c1cncc(/C=C/c2ccccc2C)c1,1.02%
2,CC(C)c1ccc(-c2cc(-c3c[nH]nc3-c3ccccn3)ccn2)cc1,0.06%
3,Fc1cccc(COc2ccc(Nc3ncncc3C#Cc3ccccc3)cc2Cl)c1,-0.45%
4,NS(=O)(=O)c1ccc(N/N=C2\C(=O)Nc3cccc(CCc4ccncc4)c32)cc1,10.5%
5,CCn1c(-c2nonc2N)nc2cncc(C(=O)NCCNC)c21,-3.72%
6,CS(=O)(=O)CCNCc1ccc(-c2ccc3ncnc(Nc4ccc(OCc5cccc(C(F)(F)F)c5)cc4)c3c2)o1,-1.93%
7,Cc1cc(O)cc(C)c1/C=C/c1cncc(C(=O)OC(C)(C)C)c1,0.35%
8,O=C(O[C@H]1CN[C@H](C#Cc2cc3ncnc(Nc4ccc(OCc5cccc(F)c5)c(Cl)c4)c3s2)C1)N1CCOCC1,-0.22%
9,c1ccc(-c2n[nH]cc2-c2ccnc(-c3ccc(OCCn4ccnc4)cc3)c2)nc1,-1.3%
10,c1cnn2ncc(-c3ccnc(NCCCN4CCOCC4)n3)c2c1,-1.84%
11,O=C(O[C@H]1CN[C@H](C#Cc2cc3ncnc(Nc4ccc5c(ccn5Cc5cc(F)ccc5F)c4)c3s2)C1)N1CCOCC1,-1.74%
12,O=C(O[C@H]1CN[C@H](C#Cc2cc3ncnc(Nc4ccc5c(cnn5Cc5ccccc5)c4)c3s2)C1)N1CCOCC1,0.75%
13,COc1ccc(Nc2ncc(-c3ccccc3)o2)cc1OC,-0.79%
14,CC1=C(C(=O)Nc2ccc3[nH]nc(C)c3c2)C(c2ccc(C(F)(F)F)cc2)CC(=O)N1 (stereo unspecified),-1.47%
15,Cn1c(-c2nonc2N)nc2cnccc21,-0.57%
16,CCS(=O)(=O)c1ccc(OC)c(Nc2ncc(-c3cccc(F)c3)o2)c1,-0.55%

row,SMILES,inhibition
1,Cc1nnc(-c2cccc(-c3ccc(C(=O)NCC4CC4)cc3)c2)o1,-0.42%
2,COc1cc2c(cc1Nc1nc(Nc3cccc(F)c3C(N)=O)c3cc[nH]c3n1)N(C(=O)CN1CCN(C(C)C)CC1)CC2,1.63%
3,COc1cc(N2CCN(C(C)C)CC2)ccc1Nc1nc(Nc2cccc(F)c2C(=O)O)c2cc[nH]c2n1,-0.64%
4,NC(=O)c1ccc2c(-c3ccnc(NCCCO)n3)c(-c3ccc(F)cc3)nn2c1,-2.37%
5,COc1ccccc1-c1cc(/C=C2\C(=O)Nc3ncc(Br)cc32)cc(Br)c1O,2.55%
6,COC(=O)Nc1nc2ccc(Oc3ccc(NC(=O)Nc4cc(C(F)(F)F)ccc4F)cc3)cc2s1,0.45%
7,CN1CCC(C(=O)Nc2n[nH]c3nc(-c4ccc(O)cc4)c(Br)cc23)CC1,1.4% and 1.72%
8,CCOc1ccc2c(-c3ccnc(Nc4cc(OC)cc(C(F)(F)F)c4)n3)cnn2n1,1.73%
9,CC1=C(C(=O)Nc2ccc3[nH]ncc3c2)C(c2ccc(F)cc2)N=C(c2ccc(C(F)(F)F)nc2)N1 (stereo unspecified),-0.24%
10,Nc1ncnc2occ(-c3ccc(NC(=O)Nc4cc(C(F)(F)F)ccc4F)cc3)c12,0.12% and -0.14%
11,CCS(=O)(=O)c1ccc(OC)c(Nc2ncc(-c3cccc(C(C)=O)c3)o2)c1,-0.19%
12,FC(F)(F)CNc1nccc(-c2cnn3ncccc23)n1,-0.96%
13,CN(C)CCNC(=O)Nc1ccc(N(C)c2ccnc(Nc3ccc(CS(C)(=O)=O)cc3)n2)cc1,-0.89%
14,Nc1nccc(-c2c(-c3ccc(F)cc3)ncn2C2CCNCC2)n1,0.83% and -0.54%
15,CN1CCC(n2cnc(-c3ccc(F)cc3)c2-c2ccnc(NCCO)n2)CC1,-1.24%

# — ChEMBL document CHEMBL1961873, “Compounds: GSK PKIS; Assays: Nanosyn kinase panel” (2012)
